In the supplement of paper PMC6522484:
± gives the standard deviation of the averaged measurements.

Key:
DLD1 [1] = assay: cell viability (CellTiter-Glo) relative to plate median (fraction of plate median); higher = more viable cells; settings: 5 µM; treatment time 24 h; reporter: 7TFP
Method in brief: (§1)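 Colorectal cancer lines with stably integrated lentiviral TCF/Wnt firefly luciferase reporters received library compounds at a final 5 µM, 24 h after seeding into 384-well plates, for a 24 h exposure. Reported figures are plate-median-normalised firefly luciferase or CellTiterGlo luminescence per well. They average two independent replicates.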

HCT116 = assay: as above; settings: 5 µM; treatment time 24 h; reporter: TCF4/Wnt
Method in brief: as §1

SW480 [2] = assay: as above; settings: 5 µM; treatment time 24 h; reporter: 7TFP
Method in brief: as §1

DLD1 [3] = assay: TCF/Wnt firefly luciferase reporter signal relative to plate median (fraction of plate median); higher = higher Wnt reporter signal; settings: 5 µM; treatment time 24 h; reporter: 7TFP
Method in brief: as §1

SW480 [4] = assay: as above; settings: 5 µM; treatment time 24 h; reporter: 7TFP
Method in brief: as §1

Compound	cell viability (DLD1 [1])	cell viability (HCT116)	cell viability (SW480 [2])	TCF/Wnt firefly luciferase reporter signal (DLD1 [3])	TCF/Wnt firefly luciferase reporter signal (SW480 [4])
O=C1O[C@H](CO)[C@@H](O)[C@H](O)[C@H]1O	1.005 ± 0.0071	1.035 ± 0.0071	1.085 ± 0.0071	0.949 ± 0.051	0.945 ± 0.13
NS(=O)(=O)c1cc(C2(O)NC(=O)c3ccccc32)ccc1Cl (stereo not given)	1.02 ± 0.067	1.02 ± 0.036	0.986 ± 0.1	0.958 ± 0.13	0.981 ± 0.025
CC[C@H]1OC(=O)C[C@@H](O)[C@H](C)[C@@H](O[C@@H]2O[C@H](C)[C@@H](O[C@H]3C[C@@](C)(O)[C@@H](O)[C@H](C)O3)[C@H](N(C)C)[C@H]2O)[C@@H](CC=O)C[C@@H](C)C(=O)/C=C/C(C)=C/[C@@H]1CO[C@@H]1O[C@H](C)[C@@H](O)[C@@H](OC)[C@H]1OC	0.947 ± 0.046	1.08 ± 0.021	1.07 ± 0.021	1.1 ± 0.099	1.035 ± 0.0071
CC1=CC(=O)[C@H]2C(C)(C)CCC[C@]2(C)[C@@]1(O)CCc1ccoc1	0.976 ± 0.016	1.07 ± 0.15	0.998 ± 0.018	1.1 ± 0.099	0.95 ± 0.043
CCCCC(=O)N(Cc1ccc(-c2ccccc2-c2nnn[nH]2)cc1)[C@H](C(=O)O)C(C)C	0.908 ± 0.081	0.988 ± 0.17	1 ± 0.054	0.985 ± 0.078	0.919 ± 0.09
COc1cc(O)c(C(=O)c2ccccc2)cc1O	0.889 ± 0.07	0.84 ± 0.17	1.07 ± 0.15	0.891 ± 0.28	0.845 ± 0.12
O=c1[nH]cnc2nc[nH]c12	0.987 ± 0.061	1.04	0.913 ± 0.044	0.969 ± 0.043	1
COC(=O)N/N=C/c1c[n+]([O-])c2ccccc2[n+]1[O-]	0.917 ± 0.13	0.998 ± 0.2	0.974 ± 0.021	0.919 ± 0.064	0.9245 ± 0.0092
O.O.O.O.O=C([O-])CC(O)(CC(=O)[O-])C(=O)[O-].[Li+].[Li+].[Li+]	0.955 ± 0.11	0.852 ± 0.086	0.966 ± 0.0028	0.844 ± 0.012	0.725 ± 0.14
CC(C)CCC[C@@H](C)[C@H]1CC[C@H]2[C@@H]3C(=O)C=C4C[C@@H](O)CC[C@]4(C)[C@H]3CC[C@]12C	1.1 ± 0.092	0.99	1.04 ± 0.1	0.959 ± 0.018	1.01 ± 0.027
CC(CN(C)C)CN1c2ccccc2CCc2ccccc21 (stereo not given)	1 ± 0.021	0.929 ± 0.055	1.05 ± 0.086	0.93 ± 0.097	1.13 ± 0.099
CNC1(C)C2CCC(C2)C1(C)C (stereo not given)	0.844 ± 0.018	0.972 ± 0.11	0.924 ± 0.038	1.05 ± 0.021	0.904 ± 0.054
C[C@]12CCC[C@H](O1)c1c(cc3c(c1O)C(=O)c1c(O)cc(O)cc1C3=O)O2 [Averufin (Isoform B, Compound ID 7395)]	1.09 ± 0.14	1.01 ± 0.014	1.03 ± 0.054	1.02 ± 0.035	0.942 ± 0.14
O=c1cc(-c2ccc(O)cc2)oc2ccc(O)cc12	1.11 ± 0.11	1.1 ± 0.099	1.035 ± 0.0071	1.03 ± 0.11	1.125 ± 0.0071
C=C(C)[C@@H]1CC=C(CO)CC1	0.968 ± 0.1	0.972 ± 0.12	0.996 ± 0.0042	0.952 ± 0.016	0.972 ± 0.054
CC12CCC3c4ccc(OCc5ccccc5)cc4CCC3C1C[C@@H](O)[C@@H]2O (stereo not given in full)	1.08 ± 0.085	0.992 ± 0.026	1.01	0.95 ± 0.14	0.993 ± 0.025
C[C@H]1[C@H](C)CC[C@]2(CO)CC[C@]3(C)C(=CC[C@@H]4[C@@]5(C)CC[C@H](O)C(C)(C)[C@@H]5CC[C@]43C)[C@H]12	1 ± 0.042	1.02 ± 0.12	1 ± 0.05	0.871 ± 0.16	0.915 ± 0.048
CC(C(=O)O)c1cccc(Oc2ccccc2)c1 (stereo not given)	0.968 ± 0.088	0.98 ± 0.0057	0.988 ± 0.06	1.04 ± 0.085	1.11 ± 0.042
CC(C)c1c(O)ccc2c1CC[C@H]1C(C)(C)CCC[C@]21C	1.16 ± 0.12	1 ± 0.13	1.03 ± 0.076	0.855 ± 0.11	0.996 ± 0.035
CCOc1ccc(NC(C)=O)cc1	0.956 ± 0.12	1.065 ± 0.0071	1 ± 0.021	1.01 ± 0.08	1.06 ± 0.05
CCOC(=O)C(C)(C)Oc1ccc(Cl)cc1	1.01 ± 0.021	0.981 ± 0.0071	0.971 ± 0.055	1.24 ± 0.021	1.04 ± 0.035
CC(=O)Nc1cccc(O)c1	0.933 ± 0.17	1.1 ± 0.028	1.03 ± 0.021	0.949 ± 0.14	0.939 ± 0.13
CC1(C)S[C@@H]2[C@H](NC(=O)[C@H](N)c3ccc(O)cc3)C(=O)N2[C@H]1C(=O)O	0.928 ± 0.049	1.02 ± 0.067	0.95 ± 0.016	1.11 ± 0.092	1.01
C[C@H]1O[C@H](O[C@H]2[C@H](O)[C@@H](O)[C@@H](O[C@H]3[C@H](O)[C@@H](O)C(O)O[C@@H]3CO)O[C@@H]2CO)[C@H](O)[C@@H](O)[C@@H]1N[C@H]1C=C(CO)[C@@H](O)[C@H](O)[C@H]1O (stereo not given in full)	1.01 ± 0.034	0.96 ± 0.057	0.988 ± 0.012	1.06	1.02 ± 0.014
CC(=O)O[C@H]1C[C@@H](OC(C)=O)C(C)(C)[C@@H]2C[C@@H](OC(C)=O)[C@]3(C)[C@H](CC[C@@]4(C)[C@H](c5ccoc5)OC(=O)[C@H]5O[C@@]534)[C@@]12C	1.11 ± 0.14	1.18 ± 0.028	1.15 ± 0.042	1.07 ± 0.12	1.04 ± 0.021
NS(=O)(=O)c1cc(C(=O)O)c(NCc2ccco2)cc1Cl	0.993 ± 0.0099	1.04	1.09 ± 0.042	1.095 ± 0.0071	1.13 ± 0.057
CC[C@H](CC[C@@H](C)[C@H]1CC[C@H]2[C@@H]3CC=C4C[C@@H](O)CC[C@]4(C)[C@H]3CC[C@]12C)C(C)C [beta-SITOSTEROL]	1.07 ± 0.13	1.03 ± 0.035	1.13 ± 0.014	0.872 ± 0.0028	1.02 ± 0.035
COCCCOc1cc(C[C@@H](C[C@H](NC(=O)OC(C)(C)C)[C@@H]2C[C@@H](C(C)C)C(=O)O2)C(C)C)ccc1OC [Borrelidin derivative (C30H49NO7)]	1.01 ± 0.072	0.995 ± 0.036	0.959 ± 0.025	0.963 ± 0.12	0.9975 ± 0.0035
COc1cc(NS(=O)(=O)c2ccc(N)cc2)ncn1	0.88 ± 0.0092	0.9455 ± 0.005	0.931 ± 0.037	0.99 ± 0.028	0.941 ± 0.028
C[C@H](CCC(=O)O)[C@H]1CC[C@H]2[C@@H]3[C@H](O)C[C@@H]4C[C@H](O)CC[C@]4(C)[C@H]3C[C@H](O)[C@]12C	0.99 ± 0.043	1.07 ± 0.15	1.04 ± 0.066	1.02 ± 0.13	1.07 ± 0.035
